Measured values from PubChem BioAssay.
Activity calls are given as the source filed them.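 How the source made its calls, unless noted: active means compounds lowering colon cancer cell viability after pretreatment blocking the GSK3B kinase; inactive means the rest.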

Tests used:
[1] = stimulators of nuclear beta-catenin in C2C12, primary screen, imaging, WNT3A-conditioned medium, mouse C2C12, NPC library (AID 1117326; in the data active means nuclear beta-catenin stimulation mostly above about 4.2%, no sharp cut-off; inactive means mostly below about 10%; further: reference of the scale not given here); conditions: stronger effect = higher value
[2] = stimulators of insulin release from INS-1E, primary screen, cell-based, 5 mM glucose, NPC library (AID 1117329;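 active means compound raises insulin release from rat beta cells at 5 mM glucose, no numeric limit stated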; further: reference of the scale not given here); conditions: rat INS-1E insulin secretion, at 10 µM, stronger effect = higher value
[3] = growth inhibition of GSK3B-pretreated HCT116 cells – cell-based, CellTiter-Glo, 0.2 to 20 µM (AID 1117336); conditions: HCT116 viability after GSK3B inhibitor, at 20 µM, stronger effect = higher value
[4] = inhibition of endothelial tube formation, primary screen, imaging, VEGF stimulated, CD31 staining, tube area, NPC library (AID 1117340;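 active means compound that reduces growth-factor-driven endothelial tube area in a mixed cell culture, no cutoff stated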); conditions: VEGF-stimulated ADSC/ECFC co-culture, at 10 µM, stronger effect = higher value
[5] = glucagon-like peptide 1 release enhancers, primary assay, NCI-H716 cell line, NPC library (AID 1117341;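 active means compound raises GLP1 secretion from the human gut endocrine cells, with no numeric limit stated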; further: reference of the scale not given here); conditions: NCI-H716 cells, at 10 µM, stronger effect = higher value
[6] = HCT116 colon cancer cell growth inhibition, primary screen, CellTiter-Glo luminescence, NPC library (AID 1117342;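 active means compounds that lower survival of HCT116 colon cancer cells in the luminescence readout, no numeric limit stated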); conditions: at 20 µM (top of the series)
[7] = CellTiter-Glo luminescent readout of SW480 viability loss, NPC library primary (AID 1117343;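 active means compounds that lower viability of the colon cancer cells in the luminescence readout, with no numeric limit stated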); conditions: CellTiter-Glo luminescence; at 20 µM (top of the series)
[8] = decreased DLD-1 cellular survival, CellTiter-Glo luminescent readout, NPC compound collection, primary HTS (AID 1117346;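 active means compounds that lower survival of DLD-1 colon cancer cells in the luminescence readout, no cutoff given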); conditions: DLD-1 viability, CellTiter-Glo luminescence; at 20 µM (top of the series)

Structure (SMILES)	nuclear beta-catenin stimulation ([1]; at 10 µM)	nuclear beta-catenin stimulation ([1]; stimulation, at 2 µM) [%]	insulin secretion stimulation [2]	viability decrease [3]	tube area decrease [4]	GLP1 secretion stimulation [5]	inhibition of viability [6]	viability decrease (inhibition) [7]	viability decrease (inhibition) [8]
C[C@@H](O)[C@H]1C(=O)N2C(C(=O)[O-])=C(SC3Cn4cnc[n+]4C3)[C@H](C)[C@H]12 (some centres undefined)	-0.3% (inactive)	-2.1	6.4% (inactive)	-16.5% (inactive)	-9.3% (inactive)	0.8% (inactive)	15.4% (inactive)	-6.5% (inactive)	5.3% (inactive)
CC(NC(CCc1ccccc1)C(=O)O)C(=O)N1C(=O)N(C)CC1C(=O)O (centres undefined)	-1.2% (inactive)	1.8	5.3% (inactive)	-39.7% (inactive)	6% (inactive)	-5.4% (inactive)	2.8% (inactive)	4.5% (inactive)	-6% (inactive)
COC(=O)c1ccccc1C(=O)c1ccc(OCCN2CCCCC2)cc1	0.4% (inactive)	0.7	0.95% (inactive)	26.9% (inactive)	-5.8% (inactive)	3.5% (inactive)	39.7% (inactive)	15.8% (inactive)	39.7% (inactive)
O=C(N/N=C/c1ccccc1O)c1ccncc1	32.2% (inactive)	11.1	-1.6% (inactive)	94.3% (active)	86.7% (active)	2.1% (inactive)	88.7% (active)	106% (active)	57.8% (active)
CC1(C)O[C@@H]2C[C@H]3[C@@H]4CCC5=CC(=O)C=C[C@]5(C)[C@@H]4[C@@H](O)C[C@]3(C)[C@]2(C(=O)CO)O1	0.6% (inactive)	1.2	-1% (inactive)	-46.1% (inactive)	4.9% (inactive)	1.2% (inactive)	-6.5% (inactive)	-17.7% (inactive)	-7.4% (inactive)
O=P(O)(O)OCC(O)CO (centres undefined)	0.5% (inactive)	0.5	-2.1% (inactive)	4.35% (inactive)	-14.2% (inactive)	0.6% (inactive)	9.3% (inactive)	23.1% (inactive)	18.2% (inactive)
O=C(Nc1ccc(Cl)cc1)Nc1ccc(Cl)c(C(F)(F)F)c1	25.5% (inactive)	-0.2	-0.8% (inactive)	99.4% (active)	108% (active)	-3.9% (inactive)	99.3% (active)	102% (active)	102% (active)
O=C1C(c2[nH]c3ccc(S(=O)(=O)O)cc3c2O)=Nc2ccc(S(=O)(=O)O)cc21	-1.7% (inactive)	-0.3	5.5% (inactive)	23.1% (inactive)	-3.9% (inactive)	3% (inactive)	11.5% (inactive)	13.9% (inactive)	7% (inactive)
CC(=O)OCC(=O)Nc1cc(C#N)cc(NC(=O)COC(C)=O)c1Cl	-0.4% (inactive)	-1.4	4% (inactive)	-0.6% (inactive)	-12.8% (inactive)	3.3% (inactive)	0.9% (inactive)	-20.3% (inactive)	1.6% (inactive)
CC(C)(Cc1c[nH]c2ccccc12)NCC(O)COc1ccccc1C#N (centres undefined)	0.2% (inactive)	0	44.5% (active)	84.6% (active)	12.6% (inactive)	3.9% (inactive)	87% (active)	109% (active)	49.7% (inactive)
Cc1nc2n(c(=O)c1CCN1CCC(C(=O)c3ccc(F)cc3)CC1)CCS2	0.2% (inactive)	-0.8	0.2% (inactive)	38% (inactive)	14.8% (inactive)	5.4% (inactive)	67.6% (active)	29.6% (inactive)	33.5% (inactive)
CCCOC(C(=O)OC1CCN(C)CC1)(c1ccccc1)c1ccccc1	0.8% (inactive)	1.5	0.3% (inactive)	54.2% (active)	19.1% (inactive)	21.3% (active)	84.8% (active)	107% (active)	57.7% (active)
CCn1ccc(NS(=O)(=O)c2ccc(N)cc2)nc1=O	1.9% (inactive)	1.4	3.4% (inactive)	-22.1% (inactive)	11.6% (inactive)	2.7% (inactive)	-54.2% (inactive)	-2.8% (inactive)	-26.4% (inactive)
Cc1ccc(/C=N/n2c(-c3ccccc3)csc2=S)cc1	1.7% (inactive)	-0.8	5% (inactive)	50.3% (active)	18.4% (inactive)	0.3% (inactive)	16.7% (inactive)	56% (active)	37.1% (inactive)
COc1ccc2nc(SCc3ncc(C)c(OC)c3C)[nH]c2c1	1.9% (inactive)	0.8	3.1% (inactive)	1% (inactive)	24.8% (inactive)	1.6% (inactive)	26.8% (inactive)	-12.2% (inactive)	-6.1% (inactive)
CCc1nnc(NS(=O)(=O)c2ccc(N)cc2)s1	-0.1% (inactive)	2	-0.8% (inactive)	5.1% (inactive)	-5.1% (inactive)	-0.1% (inactive)	-13.8% (inactive)	4.4% (inactive)	-18.9% (inactive)

Structure (SMILES)	nuclear beta-catenin stimulation ([1]; at 10 µM)	nuclear beta-catenin stimulation ([1]; stimulation, at 2 µM) [%]	insulin secretion stimulation [2]	viability decrease [3]	tube area decrease [4]	GLP1 secretion stimulation [5]	inhibition of viability [6]	viability decrease (inhibition) [7]	viability decrease (inhibition) [8]
CCCCCCCCCCCCCC[N+](C)(C)C	61.2% (active)	7.5	-0.2% (inactive)	101% (active)	110% (active)	29.7% (active)	101% (active)	122% (active)	103% (active)
CCOC(=O)[C@@H](N)CS	-2% (inactive)	-1	2.3% (inactive)	-17.1% (inactive)	2.3% (inactive)	21% (active)	-5.6% (inactive)	34.7% (inactive)	4.2% (inactive)
CCc1cccc2c(CCO)c[nH]c12	1.1% (inactive)	0.4	0.7% (inactive)	12.2% (inactive)	-19.3% (inactive)	0.1% (inactive)	-1.1% (inactive)	-18% (inactive)	-6.5% (inactive)
NC[C@H]1O[C@H](O[C@H]2[C@@H](O)[C@@H](O[C@H]3O[C@H](CO)[C@@H](O)[C@H](N)[C@@H]3O)[C@H](N)C[C@@H]2N)[C@H](N)C[C@H]1O	0.2% (inactive)	1.4	-1.2% (inactive)	-19.7% (inactive)	-1.5% (inactive)	-0.3% (inactive)	-0.2% (inactive)	39.1% (inactive)	-15.9% (inactive)
N[C@H](C(=O)O)c1ccc(O)cc1	2.5% (inactive)	3.1	5.2% (inactive)	-0.7% (inactive)	-7.9% (inactive)	-2.9% (inactive)	6% (inactive)	13.1% (inactive)	-2.7% (inactive)
O=C(O)Cn1c(=O)n(Cc2ccc(Br)cc2F)c(=O)c2ccc(Cl)cc21	1.1% (inactive)	-0.9	2.4% (inactive)	4.6% (inactive)	21.7% (inactive)	-1.6% (inactive)	5% (inactive)	-2.1% (inactive)	-18.7% (inactive)
Cc1cc(O)c(C)c(C)c1O	2.1% (inactive)	-0.4	1.3% (inactive)	4.5% (inactive)	-1.3% (inactive)	-0.5% (inactive)	-1.8% (inactive)	-15.7% (inactive)	-26.1% (inactive)
Cc1nc(C2CCCCC2)c(-c2ccc(S(N)(=O)=O)c(F)c2)o1	2.5% (inactive)	4.1	1.4% (inactive)	21% (inactive)	24% (inactive)	1.8% (inactive)	-0.63% (inactive)	6.3% (inactive)	3.1% (inactive)
CC(=O)O[C@H]1C[C@@H]2CC[C@H]3[C@H]4C[C@H]([N+]5(C)CCCCC5)[C@@H](OC(C)=O)[C@@]4(C)CC[C@@H]3[C@@]2(C)C[C@H]1[N+]1(C)CCCCC1	0.7% (inactive)	0.2	-1.1% (inactive)	-2.7% (inactive)	9.9% (inactive)	-1.6% (inactive)	-3.6% (inactive)	-1.7% (active)	-2.8% (inactive)
CCN1CCN(c2cc(-c3ccc(F)cc3)c3c(n2)CCCCCC3)CC1	0.2% (inactive)	-3.3	1.9% (inactive)	104% (active)	24% (inactive)	11.2% (inactive)	113% (active)	132% (active)	102% (active)
O=[N+]([O-])c1nccn1CO[C@@H](CO)[C@H](O)CO	-0.2% (inactive)	-0.8	1.45% (inactive)	40% (inactive)	-13.2% (inactive)	-3.1% (inactive)	7.6% (inactive)	2.3% (inactive)	-5.8% (inactive)
COc1cc2c(cc1OC)CN(C(=O)[C@H](C)N[C@@H](CCc1ccccc1)C(=O)O)[C@H](C(=O)O)C2	-0.2% (inactive)	-2.5	0.4% (inactive)	-9.2% (inactive)	14.8% (inactive)	-1.8% (inactive)	7.6% (inactive)	-3.9% (inactive)	-16.7% (inactive)
NCCNc1cccc2ccccc12	1.9% (inactive)	1.1	1.9% (inactive)	-5.55% (inactive)	-35.7% (inactive)	0.6% (inactive)	17.2% (inactive)	51.5% (active)	7.9% (inactive)
O=C(O)c1ccccc1S	4.7% (inactive)	-1.3	-0.1% (inactive)	1% (inactive)	13.4% (inactive)	-1.4% (inactive)	2.1% (inactive)	31.6% (inactive)	-3.4% (inactive)
CC(C=CC1=C(C)CCCC1(C)C)=CC=CC(C)=CC(=O)Oc1c(C)c(C)c2c(c1C)CC[C@@](C)(CCC[C@H](C)CCC[C@H](C)CCCC(C)C)O2	2.1% (inactive)	2.2	2.9% (inactive)	2.5% (inactive)	-4.2% (inactive)	2.3% (inactive)	32.1% (inactive)	-36.9% (inactive)	4% (inactive)
